# Laboratory results published in a collection of fitness landscapes (doi:10.1038/s41467-024-54723-y).
# The full ranking holds about 18,000 sequences; the median of “TetR repression strength (sort-seq, GFP reporter)” is about 0.23, and the highest 2% start at about 0.68. This is one part of a sample in which the highest values are shown more often than they occur.
# Molecular target: TetR (class B, Tn10) (UniProt P04483)
# Experiment: TetR repression strength (sort-seq, GFP reporter) (relative to tetO2 = 1); higher = stronger repression
# Details: E. coli
# Method in brief: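 Escherichia coli SIG10-MAX cells carried a low-copy plasmid library in which eight operator positions were randomized between a constitutive promoter and sfGFP, and TetR was expressed constitutively. After 5 h of growth at 37 °C in LB with 50 µg/mL chloramphenicol, 10^6 cells were FACS-sorted into 13 fluorescence bins, and each bin was Illumina-sequenced. Repression strength was the top bin index plus one minus the read-weighted mean bin, divided by the value for the unaltered operator. Across three independent transformations, only library members with ≥30 reads in every replicate and a CV ≤0.5 were averaged.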
# TetR (class B, Tn10), sequence (P04483 whole entry): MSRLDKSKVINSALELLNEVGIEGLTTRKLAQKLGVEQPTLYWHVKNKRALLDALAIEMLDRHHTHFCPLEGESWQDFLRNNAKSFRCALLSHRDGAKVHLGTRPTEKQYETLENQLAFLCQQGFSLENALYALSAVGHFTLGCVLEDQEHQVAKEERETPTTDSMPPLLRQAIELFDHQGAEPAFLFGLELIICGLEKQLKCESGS
row,Sequence,TetR repression strength
1,TCCCGTTTAGTGTTAGAGA,0.222
2,TCCCTGATAGTCGAAGAGA,1.14
3,TCCCTGGCAGTTTGCGAGA,0.65
4,TCCCATGGAGTGTAAGAGA,0.236
5,TCCCACGCAGTAGGTGAGA,0.138
6,TCCCCGTGAGTTGGAGAGA,0.319
7,TCCCGTTTAGTGGGTGAGA,0.306
8,TCCCTGAAAGTCTACGAGA,0.815
9,TCCCAAGTAGTCAATGAGA,0.663
10,TCCCCAGAAGTCGTTGAGA,0.061
11,TCCCTTACAGTCTACGAGA,0.405
12,TCCCGCTTAGTTACGGAGA,1.2
13,TCCCTATGAGTTGAAGAGA,0.326
14,TCCCCGCAAGTTGTTGAGA,0.198
15,TCCCGCGGAGTCCTCGAGA,0.294
16,TCCCGCGAAGTCAGAGAGA,0.382
17,TCCCAAGGAGTGGGCGAGA,0.231
18,TCCCCAGTAGTCCCTGAGA,0.945
19,TCCCTCATAGTGGGTGAGA,0.0921
20,TCCCTTAGAGTGGTAGAGA,0.695
21,TCCCAATAAGTGTAAGAGA,0.21
22,TCCCTTGCAGTTAACGAGA,0.104
23,TCCCAATCAGTGTCAGAGA,0.335
24,TCCCTGGAAGTGCAAGAGA,0.431
25,TCCCTAGTAGTTAGGGAGA,0.192
26,TCCCTATCAGTTCGTGAGA,0.423

row,Sequence,TetR repression strength
1,TCCCATGCAGTGCACGAGA,0.17
2,TCCCACGCAGTGGGGGAGA,0.188
3,TCCCGAGAAGTGAAAGAGA,0.0859
4,TCCCCTATAGTGATAGAGA,0.982
5,TCCCTATCAGTACCAGAGA,0.514
6,TCCCAATAAGTACGCGAGA,0.348
7,TCCCAGGGAGTAAAGGAGA,0.188
8,TCCCCACAAGTGGATGAGA,1.22
9,TCCCGATCAGTGAGCGAGA,0.544
10,TCCCTATCAGTGGCCGAGA,0.724
11,TCCCTGCAAGTCTAGGAGA,0.171
12,TCCCAATCAGTGGTAGAGA,0.521
13,TCCCGACCAGTGCGGGAGA,0.222
14,TCCCGTGGAGTACTAGAGA,0.229
15,TCCCCCGCAGTGCATGAGA,0.385
16,TCCCTTTCAGTGTTAGAGA,0.459
17,TCCCAATAAGTGATTGAGA,0.408
18,TCCCTTAGAGTCTATGAGA,0.159
19,TCCCACAAAGTGGCGGAGA,0.306
20,TCCCAGTGAGTCCATGAGA,0.163
21,TCCCGGTAAGTGATAGAGA,0.609
22,TCCCGCTCAGTGACAGAGA,0.715
23,TCCCGTGTAGTGATCGAGA,0.209
24,TCCCTTGGAGTCGTTGAGA,0.304
25,TCCCTGATAGTTCGAGAGA,0.244
26,TCCCCACCAGTGGATGAGA,1.05

row,Sequence,TetR repression strength
1,TCCCTATGAGTGTGAGAGA,0.252
2,TCCCCCCAAGTCGGCGAGA,0.00669
3,TCCCATTAAGTGAGAGAGA,0.478
4,TCCCAGCAAGTAGGGGAGA,0.289
5,TCCCTCTGAGTGGGTGAGA,0.195
6,TCCCGGAGAGTTACAGAGA,0.245
7,TCCCGCTTAGTGAGGGAGA,0.419
8,TCCCTGTTAGTGCTCGAGA,1.15
9,TCCCCTGTAGTCGTAGAGA,0.344
10,TCCCTGCTAGTAGGAGAGA,0.415
11,TCCCGTCTAGTGTGTGAGA,0.237
12,TCCCACCGAGTGATAGAGA,1.21
13,TCCCTGTCAGTGTCGGAGA,0.388
14,TCCCTATCAGTCCCAGAGA,1.18
15,TCCCTTAAAGTGCGCGAGA,0.292
16,TCCCGCAGAGTTGGCGAGA,0.186
17,TCCCCTTCAGTGAAGGAGA,0.702
18,TCCCGGCAAGTTAGTGAGA,0.0764
19,TCCCCAGGAGTGATAGAGA,0.339
20,TCCCCCGTAGTGGGAGAGA,0.312
21,TCCCTGCAAGTTTCGGAGA,0.0543
22,TCCCATCGAGTACTGGAGA,1.02
23,TCCCGTCGAGTTTTTGAGA,0.363
24,TCCCATTAAGTGCATGAGA,0.106
25,TCCCATGGAGTACTGGAGA,0.0311
26,TCCCGTGTAGTAGGAGAGA,0.17

row,Sequence,TetR repression strength
1,TCCCAGCAAGTGTGTGAGA,0.1
2,TCCCGGGGAGTTAGGGAGA,0.346
3,TCCCTGCCAGTGATAGAGA,0.646
4,TCCCCCTGAGTTTATGAGA,0.265
5,TCCCTTGGAGTCGGCGAGA,0.0727
6,TCCCCAATAGTAGTCGAGA,0.459
7,TCCCGATAAGTGGCTGAGA,0.523
8,TCCCTTCTAGTCCGTGAGA,0.468
9,TCCCTGTCAGTCACCGAGA,0.664
10,TCCCTATCAGTAACAGAGA,0.539
11,TCCCGTTCAGTACGCGAGA,0.912
12,TCCCTTAAAGTATTAGAGA,0.252
13,TCCCTGTTAGTGGGGGAGA,0.737
14,TCCCATCTAGTATCGGAGA,0.908
15,TCCCGGTTAGTAATTGAGA,0.345
16,TCCCGGGGAGTTATCGAGA,0.161
17,TCCCCACTAGTGAAGGAGA,0.203
18,TCCCCCTAAGTGATAGAGA,0.442
19,TCCCGGGAAGTAGCTGAGA,0.647
20,TCCCGGGTAGTCCGGGAGA,0.112
21,TCCCAGGCAGTTGAAGAGA,0.182
22,TCCCTGTCAGTGCCGGAGA,1.03
23,TCCCGTATAGTCTGTGAGA,0.0605
24,TCCCACGGAGTCTGGGAGA,0.0855
